Data from PubChem BioAssay.
Several values for one entry are separate records, joined by “and”; a condition that tells them apart may be missing. Equal entries are not always repeated. Activity calls are given as the source filed them.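 Rule for the calls: active = inhibition at or above 50% relative to wild type and mutant plate controls; inactive = inhibition below 50%.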

Assay: inhibitors of Chlamydomonas gravitaxis, primary screen, whole organism, Chlamydomonas reinhardtii, WT vs cilia-less mutant, absorbance, 96-well (AID 463189);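 note: 0% = wild type cc124 cells in DMSO and 100% = ciliumless bld1 mutant cells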
Conditions: OD600 absorbance, 2 days, at 10 µM, active compounds read high

Structure (SMILES) | inhibition
NCCCCC(=O)O | 9.64% (inactive)
CC#CCOC(=O)c1c(C)nc2sc3c(c2c1N)CCC(O)C3 (stereo unspecified) | 11.7% (inactive)
CCN1C(=O)C=CC1=O | -6.91% (inactive)
CCCN(CCc1ccccc1)C1CCc2c(O)cccc2C1 (stereo unspecified) | 5.13% (inactive)
CCNC(=O)N1CCN(CCCC(c2ccc(F)cc2)c2ccc(F)cc2)CC1 | 133% (active)
COCC(=O)O[C@]1(CCN(C)CCCc2nc3ccccc3[nH]2)CCc2cc(F)ccc2[C@@H]1C(C)C | 11.6% (inactive)
O=c1[nH]cc(F)c(=O)[nH]1 | 2.19% (inactive)
CCCn1c(=O)c2[nH]c(-c3ccc(OCC(=O)NCCN)cc3)nc2n(CCC)c1=O | 3.94% (inactive)
Nc1ncnc2c1ncn2C1CCCO1 (stereo unspecified) | -5.2% (inactive)
CCCCC#Cc1nc(N)c2ncn([C@@H]3O[C@H](C(=O)NCC)[C@@H](O)[C@H]3O)c2n1 | -3.94% (inactive)
CC(C)NNC(=O)c1ccncc1 | 2.86% (inactive)
OC(CN1CCN(c2cccc(Cl)c2)CC1)C(c1ccccc1)c1ccccc1 (stereo unspecified) | 4.93% (inactive)
N=c1ccn2c(n1)OC1[C@@H](O)[C@@H](CO)O[C@H]12 (stereo partly specified) | -5.06% (inactive)
C=CC[C@H](N)C(=O)O | 4.13% (inactive)
NC1CONC1=O (stereo unspecified) | 8.19% (inactive)
CC(C)(C=O)Cc1cc(C(C)(C)C)c(O)c(C(C)(C)C)c1 | -3.35% (inactive)
CN1C2CCC1CC(NC(=O)c1nn(C)c3ccccc13)C2 (stereo unspecified) | 10.7% (inactive)
C[N+](C)(C)CCOC(N)=O | 7.07% (inactive)
COc1ccc(NC(=O)/C=C/c2ccc(Cl)cc2)cc1 | 6.25% (inactive)

Structure (SMILES) | inhibition
O=C(O)c1ccccc1Nc1cccc(OCc2ccc3ccccc3n2)c1 | 8.8% (inactive)
CSc1ccc(C(=O)c2[nH]c(=O)[nH]c2C)cc1 | -1.05% (inactive)
C[C@@H](CN1CCC(Cc2ccccc2)CC1)[C@@H](O)c1ccc(O)cc1 | 10.4% (inactive)
CC(N)(Cc1ccc(O)c(O)c1)C(=O)O (stereo unspecified) | 6.85% (inactive)
O=c1oc(Cl)c(Cl)c2ccccc12 | 3.88% (inactive)
CCC1(O)CC2CN(CCc3c([nH]c4ccccc34)[C@@](C(=O)OC)(c3cc4c(cc3OC)N(C)C3[C@]45CCN4CC=C[C@@](CC)([C@@H](OC(C)=O)[C@]3(O)C(=O)OC)[C@H]45)C2)C1 (stereo partly specified) | 4.61% (inactive)
O=C(O)CCCCCC[C@H]1C(=O)NC(=O)N1CC[C@@H](O)C1CCCCC1 | -0.469% (inactive)
COc1ccc2c(c1)c(CC(=O)N1CCOCC1)c(C)n2C(=O)c1ccc(Cl)cc1 | 6.6% (inactive)
NCC(O)C1CCCCCCC1 (stereo unspecified) | 2.73% (inactive)
CN1C(C)(C)CCCC1(C)C | 7.18% (inactive)
CO/N=C(\C(=O)N[C@@H]1C(=O)N2C(C(=O)O)=C(CSc3nc(=O)c(O)nn3C)CSC12)c1csc(N)n1 (stereo partly specified) | 7.64% (inactive)
N=S(=O)(O)Cc1noc2ccccc12 | 4.33% (inactive)
CC(=O)C(C)=O | 6.21% (inactive)
Cc1nc2c(OCc3ccccc3)cccn2c1CC#N | 3.47% (inactive)
Cc1ccc(/C(=C\CN2CCCC2)c2ccccn2)cc1 | 11.6% (inactive)
CC(N)=NCc1cccc(CN)c1 | 7.48% (inactive)
CCN1CCC[C@H]1CNC(=O)c1cc(S(N)(=O)=O)ccc1OC | 3.94% (inactive)
CCCCCCCCCCCCCCCCOCC(COCC(F)(F)F)OP(=O)(O)OCO (stereo unspecified) | 6.55% (inactive)
Nc1nc(OCc2ccccc2)c2[nH]cnc2n1 | 0.83% (inactive)

Structure (SMILES) | inhibition
O=C1CC2(CCCC2)CC(=O)N1CCCCN1CCN(c2ncccn2)CC1 | 3.65% (inactive)
CC(C)C[C@H](NC(=O)[C@H](O)[C@H](N)Cc1ccccc1)C(=O)O | -10.7% (inactive)
CCCCN1CCC(n2c(=O)[nH]c3ccccc32)CC1 | 4.67% (inactive)
COc1cc(NS(C)(=O)=O)ccc1Nc1c2ccccc2nc2ccccc12 | -1.97% (inactive)
O=C(Nc1cc(C(=O)Nc2ccc(S(=O)(=O)O)cc2S(=O)(=O)O)cc(C(=O)Nc2ccc(S(=O)(=O)O)cc2S(=O)(=O)O)c1)Nc1cc(C(=O)Nc2ccc(S(=O)(=O)O)cc2S(=O)(=O)O)cc(C(=O)Nc2ccc(S(=O)(=O)O)cc2S(=O)(=O)O)c1 | 10.7% (inactive)
CN1CCc2c(cc(O)c(O)c2Cl)C(c2cccc(Cl)c2)C1 (stereo unspecified) | -5.57% (inactive)
COC(=O)C1=C(C)NC(C)=C([N+](=O)[O-])C1c1ccccc1C(F)(F)F (stereo unspecified) | 5.83% (inactive)
COCc1nc2c([nH]1)c(=O)n(C)c(=O)n2CC(C)C | 1.31% (inactive)
O=c1[nH]c2cc(C(F)(F)F)ccc2n1-c1cc(C(F)(F)F)ccc1O | -0.852% (inactive)
NC1CCN(c2cccc(Cl)n2)CC1 | -3.28% (inactive)
CCn1c(=O)c2[nH]c(-c3ccccc3)nc2n(CC)c1=O | -1.12% (inactive)
Nc1nc(Cl)nc2c1ncn2[C@@H]1O[C@H](CO)[C@H](O)C1O (stereo partly specified) | 1.82% (inactive)
Cc1c(CC(C)(C)C(=O)O)n(Cc2ccc(Cl)cc2)c2ccc(F)cc12 | 1.93% (inactive)
O=C(OCCN1CCCCC1)c1c[nH]c2ccccc12 | 5.42% (inactive)
O=C(O)CP(=O)(O)O | 7.76% (inactive)
Oc1cc2c(cc1O)CN(C(=S)NCCc1ccc(Cl)cc1)CCC2 | 23.4% (inactive)
CC(C)(C)[C@]1(O)CCN2C[C@H]3c4ccccc4CCc4cccc(c43)[C@@H]2C1 | 3.49% (inactive) and -7.42% (inactive)
CCCC(=O)NCCc1c2n(c3ccc(OC)cc13)CCCc1ccccc1-2 | 5.19% (inactive)
